PubChem BioAssay (Tox21)
Several values for one entry are separate records, joined by “and”; a condition that tells them apart may be missing. Identical values can stand only once. Records with an inconclusive call do not appear. Some structures have more than one record in an assay (separate samples or runs), and their calls can disagree. Activity calls are given as the source filed them. Unless noted, the call rests on the fitted dose curve; in most records, active means well fitted curve in the direction sought with a large enough effect in the repeat runs; inconclusive means weak or mixed curves; inactive means no such curve, though single readings can be large; an effect the other way counts as inactive or inconclusive.

Experiments:
[1] = qHTS assay to identify small molecule antagonists of the estrogen related receptor (ERR) signaling pathway from Tox21 library - cell viability counter screen (AID 1224834); further: nearly all actives have a fitted effect of over 30% in size
How it was run: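 Fluorescence from CellTiter-Fluor gives the viability read-out, taken 30 min after reagent addition. Before that, ERR cells seeded 6 h earlier were incubated with compounds for 17.5 h at 37 C.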

[2] = target: Luciferin 4-monooxygenase (Photinus pyralis) (UniProt P08659); assay: qHTS assay to identify small molecule inhibitors of firefly luciferase (AID 1224835); further: nearly all actives have a fitted effect of over 25% in size
Sequence of Luciferin 4-monooxygenase (Photinus pyralis) (P08659 whole entry, looked up): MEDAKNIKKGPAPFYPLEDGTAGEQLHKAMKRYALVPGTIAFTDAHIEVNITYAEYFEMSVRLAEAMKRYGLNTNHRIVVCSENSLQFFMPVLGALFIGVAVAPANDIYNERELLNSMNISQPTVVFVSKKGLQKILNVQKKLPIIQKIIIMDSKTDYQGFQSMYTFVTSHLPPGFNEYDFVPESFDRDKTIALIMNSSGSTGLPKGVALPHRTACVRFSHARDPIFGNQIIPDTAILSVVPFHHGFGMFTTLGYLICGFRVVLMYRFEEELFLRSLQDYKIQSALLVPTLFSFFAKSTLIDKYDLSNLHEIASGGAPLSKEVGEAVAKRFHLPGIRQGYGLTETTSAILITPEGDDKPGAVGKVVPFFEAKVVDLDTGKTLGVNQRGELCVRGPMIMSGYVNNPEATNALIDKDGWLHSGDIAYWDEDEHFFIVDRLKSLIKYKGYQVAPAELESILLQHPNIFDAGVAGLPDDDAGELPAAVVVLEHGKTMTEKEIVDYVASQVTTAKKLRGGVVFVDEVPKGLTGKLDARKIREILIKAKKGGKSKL
How it was run: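 Inhibition of purified Photinus luciferase is measured by luminescence. Substrate levels (D-luciferin, ATP) sit at their KM values. Each compound is tested in a concentration series.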

[3] = qHTS assay to identify small molecule agonists of the constitutive androstane receptor (CAR) signaling pathway - cell viability counter screen (AID 1224836); further: nearly all actives have a fitted effect of over 45% in size
How it was run: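 HepG2-CYP2B6-hCAR, 2500 cells/well, 4 h pre-incubation; cpd 15 conc + PK11195 0.75 uM final; 23 h, 37 C/5% CO2; CellTiter-Fluor, fluorescence.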

[4] = qHTS assay to identify small molecule antagonists of the constitutive androstane receptor (CAR) signaling pathway - cell viability counter screen (AID 1224837); further: nearly all actives have a fitted effect of over 45% in size
How it was run: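 HepG2-CYP2B6-hCAR cells, 2500/well, 4 hr pre-incubation; compound titration, 15 conc.; CITCO 50 nM final; 23 hr, 37 C/5% CO2; CellTiter-Fluor, fluorescence intensity.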

[5] = target: Nuclear receptor subfamily 1 group I member 3 (Homo sapiens) (UniProt Q14994); assay: qHTS assay to identify small molecule antagonists of the constitutive androstane receptor (CAR) signaling pathway (AID 1224838);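 further: HepG2 cells stably expressing hCAR with CYP2B6 luciferase reporter stimulated by CITCO; nearly all actives have a fitted effect of over 40% in size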; further: potency means the concentration at half of the fitted maximal effect
Sequence of Nuclear receptor subfamily 1 group I member 3 (Homo sapiens) (Q14994 whole entry, looked up): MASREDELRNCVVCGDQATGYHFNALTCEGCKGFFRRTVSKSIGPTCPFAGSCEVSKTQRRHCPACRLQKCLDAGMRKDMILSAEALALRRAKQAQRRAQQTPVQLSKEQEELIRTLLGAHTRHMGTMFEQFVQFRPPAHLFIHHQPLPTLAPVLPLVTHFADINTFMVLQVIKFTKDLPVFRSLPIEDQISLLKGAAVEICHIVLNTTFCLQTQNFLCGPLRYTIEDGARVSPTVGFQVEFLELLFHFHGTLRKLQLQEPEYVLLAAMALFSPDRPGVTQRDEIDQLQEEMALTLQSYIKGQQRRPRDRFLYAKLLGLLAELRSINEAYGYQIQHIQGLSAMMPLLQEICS
How it was run: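 HepG2-CYP2B6-hCAR cells; 4 h pre-incubation; cpd (15 conc) + CITCO 50 nM final; 24 h, 37 C/5% CO2; ONE-Glo, luminescence.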

[6] = target: Nuclear receptor subfamily 1 group I member 3 (Homo sapiens) (UniProt Q14994); assay: qHTS assay to identify small molecule agonists of the constitutive androstane receptor (CAR) signaling pathway (AID 1224839); further: nearly all actives have a fitted effect of over 15% in size; further: potency means the concentration at half of the fitted maximal effect;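 on activation: HepG2 cells stably carrying human CAR and a CYP2B6 luciferase reporter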
How it was run: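 HepG2-CYP2B6-hCAR cells, 2500/well, 4 h pre-incubation; compounds 15 conc.; PK11195 0.75 uM final; 24 h, 37 C/5% CO2; ONE-Glo luciferase read.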

[7] = qHTS assay to identify small molecule antagonists of the estrogen related receptor signaling pathway with the pleiotropic PPARgamma coactivator (PGC) from Tox21 10K library - cell viability counter screen (AID 1224840; active means well fitted cell-killing curve with a large enough effect in the repeat runs, not every such curve was filed as active; further: nearly all actives have a fitted effect of over 40% in size)
How it was run: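 PGC/ERR cells, 2,000/well; 6 h pre-incubation 37 C/5% CO2; cpd in DMSO via pin tool; 17.5 h 37 C; CellTiter-Fluor, 30 min; fluorescence.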

[8] = target: Thyrotropin receptor (Homo sapiens) (UniProt P16473); assay: qHTS assay to identify small molecule agonists of the thyroid stimulating hormone receptor (TSHR) signaling pathway (AID 1224843; calls by dose curve; further: nearly all actives have a fitted effect of over 45% in size; further: potency means the concentration at half of the fitted maximal effect)
Sequence of Thyrotropin receptor (Homo sapiens) (P16473 whole entry, looked up): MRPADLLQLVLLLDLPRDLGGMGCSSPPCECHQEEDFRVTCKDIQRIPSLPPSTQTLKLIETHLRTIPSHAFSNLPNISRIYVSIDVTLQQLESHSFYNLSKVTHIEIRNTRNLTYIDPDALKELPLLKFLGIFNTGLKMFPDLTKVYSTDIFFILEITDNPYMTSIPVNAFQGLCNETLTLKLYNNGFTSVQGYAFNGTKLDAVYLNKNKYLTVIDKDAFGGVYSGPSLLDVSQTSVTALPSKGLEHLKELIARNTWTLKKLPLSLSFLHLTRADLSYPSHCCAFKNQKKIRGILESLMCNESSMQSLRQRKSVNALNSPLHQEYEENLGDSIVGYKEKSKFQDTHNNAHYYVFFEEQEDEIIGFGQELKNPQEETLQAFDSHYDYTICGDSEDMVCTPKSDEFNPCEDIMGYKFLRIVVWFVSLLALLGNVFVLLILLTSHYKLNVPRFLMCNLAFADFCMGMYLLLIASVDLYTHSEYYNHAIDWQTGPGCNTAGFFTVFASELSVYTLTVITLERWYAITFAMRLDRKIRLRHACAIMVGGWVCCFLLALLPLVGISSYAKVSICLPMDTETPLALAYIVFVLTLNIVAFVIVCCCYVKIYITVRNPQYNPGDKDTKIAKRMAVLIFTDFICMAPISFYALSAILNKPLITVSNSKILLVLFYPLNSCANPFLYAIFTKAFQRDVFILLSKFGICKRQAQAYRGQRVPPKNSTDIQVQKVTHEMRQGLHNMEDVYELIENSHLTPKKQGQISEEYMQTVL
How it was run: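 HEK293 cells stably bearing the thyrotropin receptor were plated at 800 cells/well and challenged with compound (30 min, RT). Accumulated cAMP was quantified via cAMP-d2 competing for cryptate-tagged antibody.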

[9] = qHTS assay to identify small molecule agonists of the hypoxia (HIF-1) signaling pathway - cell viability counter screen (AID 1224844; calls by dose curve; further: nearly all actives have a fitted effect of over 50% in size)
How it was run: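 ME-180 HRE-bla cells, 2,000/well, 0.5% dialyzed FBS; 5 hr settle, 17 hr compound at 37C/5% CO2; CCF4-AM reporter read first, then CellTiter-Glo luminescence after 30 min RT.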

[10] = qHTS assay to identify small molecule agonists of H2AX (AID 1224845; active means well fitted activation curve with a large enough effect in the signal ratio in the repeat runs, not every such curve was filed as active; the % refers to the signal ratio)
How it was run: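 Phospho-H2AX Ser139 measured by HTRF (ex 320 nm; em 665 and 620 nm) after 24 hr antibody incubation. Compounds, 15 concentrations, 0.76% DMSO, were applied to CHO-K1 cells for 3hr at 37C before lysis.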

[11] = qHTS assay to identify small molecule agonists of the hypoxia (HIF-1) signaling pathway (AID 1224846; active means well fitted activation curve with a large enough effect in the signal ratio in the repeat runs, not every such curve was filed as active; the % refers to the signal ratio)
How it was run: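 Cell line: CellSensor HRE-bla ME-180; 2,000 cells/well; 0.5% dialyzed FBS; 5 h preincubation; DMSO compound pin transfer; 17 h, 37C, 5% CO2; CCF4-AM added; bla FRET signal scored for activation.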

[12] = qHTS assay to identify small molecule agonists of H2AX - cell viability counter screen (AID 1224847; calls by dose curve;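 further: wild-type CHO-K1 cells; top concentration of the series differs between compounds; nearly all actives have a fitted effect of over 30% in size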)
How it was run: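 Cells plated first: CHO-K1, 1000 per well in 10% FBS medium, incubated overnight at 37C. Then 15-point compound titration added (final DMSO 0.76%) for 3 hr. Finally CellTiter-Glo added and luminescence read.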

[13] = qHTS RealTime-Glo MT Cell Viability Assay in HepG2 cells - 24 hour (AID 1224867); further: nearly all actives have a fitted effect of over 50% in size
How it was run: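 HepG2 cells were seeded at 600 cells/well together with NanoLuc luciferase and a cell-permeant prosubstrate, preincubated 5 h at 37 C/5% CO2, then pin-dosed with compounds in DMSO. Nonlytic luminescence from viable cells was read at each time point.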

[14] = qHTS RealTime-Glo MT Cell Viability Assay in HEK293 cells - 32 hour (AID 1224868); further: nearly all actives have a fitted effect of over 50% in size; further: potency means the concentration at half of the fitted maximal effect
How it was run: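 HEK293 cells were seeded at 600 cells/well together with NanoLuc luciferase and cell-permeant prosubstrate, preincubated 5 h at 37 C/5% CO2, then given compound in DMSO by pintool. Luminescence from viable-cell prosubstrate reduction was read repeatedly over 40 h.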

[15] = A CellTox Green Cytotoxicity Assay to monitor cytotoxicity in HEK293 cells - 0 hour (AID 1224869); further: nearly all actives have a fitted effect of over 50% in size; further: potency means the concentration at half of the fitted maximal effect
How it was run: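 Nonlytic real-time cytotoxicity: HEK293 + CellTox Green reagent plated, 5 h preincubation, pintool compound addition (23 nL in DMSO), 37 C for 40 h, fluorescence measured at successive time points.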

[16] = qHTS RealTime-Glo MT Cell Viability Assay in HepG2 cells - 40 hour (AID 1224870); further: nearly all actives have a fitted effect of over 50% in size
How it was run: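 Real-time viability: cells seeded at 600 per well together with NanoLuc and cell-permeant prosubstrate, compounds added after 5 h incubation. Luminescence tracked at 0, 8, 16, 24, 32 and 40 h of exposure.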

[17] = qHTS assay to identify small molecule antagonists of the estrogen related receptor signaling pathway with the pleiotropic PPARgamma coactivator (PGC) from Tox21 10K library (AID 1224841; call rule not given here)
How it was run: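 PGC/ERR cell line, 2,000 cells/well; 6 h pre-incubation 37 C/5% CO2; compounds (DMSO) pinned in; 18 h, 37 C; One-Glo, 30 min RT; luminescence.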

[18] = qHTS assay to identify small molecule agonists of the estrogen related receptor signaling pathway with the pleiotropic PPARgamma coactivator (PGC) from Tox21 10K library (AID 1224842); further: nearly all actives have a fitted effect of over 15% in size
How it was run: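 Luminescence from One-Glo (30 min, room temperature) measured after PGC/ERR cells had 18 h at 37 C with pinned compound (23 nL in DMSO). Cells had been seeded at 2,000 per well and pre-incubated 6 h.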

[19] = qHTS assay to identify small molecule antagonists of the estrogen related receptor (ERR) signaling pathway from Tox21 library (AID 1224848); further: nearly all actives have a fitted effect of over 50% in size
How it was run: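 Reading was by luminescence 30 min after ONE-Glo addition. Before that, ERR cells at 2,000 per well had rested 6 h at 37 C/5% CO2 and then received pin-tooled compounds in DMSO for 18 h at 37 C.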

[20] = qHTS assay to identify small molecule agonists of the estrogen related receptor (ERR) signaling pathway from Tox21 library (AID 1224849; calls by dose curve; further: nearly all actives have a fitted effect of over 15% in size); details: ERR reporter cell line, ONE-Glo luciferase, 18 h
How it was run: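 ERR cells, 6 h pre-incubation 37 C/5% CO2; cpd in DMSO pinned; 18 h 37 C; ONE-Glo added, 30 min RT; luminescence read. Agonist mode, qHTS.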
On the % scale 0 is the no-effect control and ±100 the full control effect.

C/C=C/c1ccc(O)c(OC)c1
inactive: Potency [1] | Potency [2] | Potency [3] | Potency [4] | Potency [5] | Potency [6] | Potency [7] | Potency [8] | Potency [9] | Potency [10] | outcome [11] | Potency [12] | outcome [13] | Potency [14] | Potency [15]

CC(=O)CCC(C)C
inactive: Potency [1] | Potency [2] | Potency [3] | Potency [4] | Potency [5] | Potency [6] | Potency [7] | Potency [8] | Potency [9] | Potency [10] | outcome [11] | Potency [12] | outcome [13] | Potency [14] | outcome [16]
inactive and 38.9 µM (active): Potency [15]

CCCCNC(=O)NS(=O)(=O)c1ccc(N)cc1
inactive: Potency [1] | Potency [2] | Potency [3] | Potency [4] | Potency [5] | Potency [6] | Potency [7] | Potency [17] | Potency [18] | Potency [8] | Potency [9] | outcome [11] | Potency [12] | Potency [19] | activity change, positive = activation ([20]; at 42.5 µM (top of the series)) -4% | activity change, positive = activation ([20]; at 92.4 µM (top of the series)) 2.9% | outcome [13] | Potency [14] | Potency [15] | outcome [16]

CCCCOCCOCCOC(C)=O
inactive: Potency [1] | Potency [2] | Potency [3] | Potency [4] | Potency [5] | Potency [6] | Potency [7] | Potency [17] | Potency [18] | Potency [9] | outcome [11] | Potency [12] | Potency [19] | activity change, positive = activation ([20]; at 92.4 µM (top of the series)) 0.387% and 1.02% | outcome [13] | Potency [14] | Potency [15] | outcome [16]

CN(C)C=O
inactive: Potency [1] | Potency [2] | Potency [3] | Potency [4] | Potency [5] | Potency [6] | Potency [7] | Potency [17] | Potency [18] | Potency [8] | Potency [9] | Potency [10] | outcome [11] | Potency [12] | Potency [19] | activity change, positive = activation ([20]; at 92.4 µM (top of the series)) 7.34% and 6.88% | outcome [13] | Potency [14] | Potency [15] | outcome [16]

C=CCOC(=O)CC(C)C
inactive: Potency [1] | Potency [2] | Potency [3] | Potency [4] | Potency [5] | Potency [6] | Potency [7] | Potency [17] | Potency [18] | Potency [9] | outcome [11] | Potency [12] | Potency [19] | activity change, positive = activation ([20]; at 92.4 µM (top of the series)) 8.22% and 2.25% | outcome [13] | Potency [14] | Potency [15]

CCN(CC)CCOC(=O)c1ccc(N)cc1
inactive: Potency [1] | Potency [2] | Potency [3] | Potency [4] | Potency [5] | Potency [6] | Potency [7] | Potency [17] | Potency [18] | Potency [8] | Potency [9] | Potency [10] | Potency [12] | Potency [19] | activity change, positive = activation ([20]; at 42.5 µM (top of the series)) 3.59% | activity change, positive = activation ([20]; at 92.4 µM (top of the series)) 2.93% | outcome [13] | Potency [14] | Potency [15]

C=C(C)C(N)=O
inactive: Potency [1] | Potency [2] | Potency [3] | Potency [4] | Potency [5] | Potency [6] | Potency [7] | Potency [17] | Potency [18] | Potency [9] | outcome [11] | Potency [12] | Potency [19] | activity change, positive = activation ([20]; at 92.4 µM (top of the series)) 10.9% and 3.35% | outcome [13] | Potency [14] | Potency [15] | outcome [16]

CCCCCCCCOc1ccc(C(=O)c2ccccc2)c(O)c1
inactive: Potency [1] | Potency [2] | Potency [3] | Potency [4] | Potency [6] | Potency [7] | Potency [17] | Potency [18] | Potency [9] | outcome [11] | Potency [12] | Potency [19] | activity change, positive = activation ([20]; at 42.5 µM (top of the series)) -7.25% | activity change, positive = activation ([20]; at 92.4 µM (top of the series)) 6.94% and -4.94% | outcome [13] | Potency [14] | Potency [15] | outcome [16]
active: Potency [5] 7.5 µM

NC(=O)OCC(COC(N)=O)c1ccccc1
inactive: Potency [1] | Potency [2] | Potency [3] | Potency [4] | Potency [5] | Potency [6] | Potency [7] | Potency [8] | Potency [9] | Potency [10] | Potency [12] | outcome [13] | Potency [14] | Potency [15]

COC(=O)c1ccc(C=O)cc1
inactive: Potency [1] | Potency [2] | Potency [3] | Potency [4] | Potency [5] | Potency [6] | Potency [7] | Potency [17] | Potency [18] | Potency [9] | Potency [10] | outcome [11] | Potency [12] | Potency [19] | activity change, positive = activation ([20]; at 92.4 µM (top of the series)) -0.881% | outcome [13] | Potency [14] | Potency [15] | outcome [16]

COc1cc(C=O)ccc1O
inactive: Potency [1] | Potency [2] | Potency [3] | Potency [4] | Potency [5] | Potency [6] | Potency [7] | Potency [8] | Potency [9] | Potency [10] | outcome [11] | Potency [12] | outcome [13] | Potency [14] | Potency [15]

CC(C)(C)CC(C)(C)c1ccc(O)c(-n2nc3ccccc3n2)c1
49.7 µM (active) and inactive: Potency [14]
inactive: Potency [1] | Potency [2] | Potency [3] | Potency [4] | Potency [5] | Potency [7] | Potency [9] | Potency [10] | outcome [11] | Potency [12] | outcome [13] | Potency [15] | outcome [16]
active: Potency [8] 27.7 µM and 15.4 µM
27.7 µM (active) and inactive: Potency [6]

CC(C)(C)NCC(O)c1ccc(O)c(CO)c1 (stereo unspecified)
inactive: Potency [1] | Potency [2] | Potency [3] | Potency [4] | Potency [5] | Potency [6] | Potency [7] | Potency [9] | Potency [10] | outcome [11] | Potency [12] | outcome [13] | Potency [14] | Potency [15]
active: Potency [8] 60.7 nM and 37.6 nM
